# Most compounds without a hit are left out; they make up all but 9.2% or so of the library.
# LMNA splice mod: qHTS Assay for Modulators of Lamin A Splicing. HeLa LMNA splicing GFP/RFP minigene ratio, 48 h. Potency, µM (titrated, usually from 46.1 µM), for inactives: at the highest dose ratio change, negative = inhibition, hits mostly inhibitors. 0.01% of 200,000 active; active means well fitted inhibition curve with a large enough effect in the signal ratio, with a control signal flat, not every such curve was filed as active; inconclusive means small, poorly fitted or top-dose-only effect, or effect the other way, or a change in a side signal; the % refers to the signal ratio; further: on the % scale 0 is the no-effect control and ±100 the full control effect
#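 S3 HeLa stable clones carrying a lamin A-EGFP splicing minigene plus DsRed2 were seeded at 600 cells/well in Opti-MEM with 2% FBS, pin-dosed and incubated 48 h at 37°C. Acumen cytometry (488 nm) gave the GFP/RFP total-intensity ratio.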
# ALDH1A1 block: qHTS Assay for Inhibitors of Aldehyde Dehydrogenase 1 (ALDH1A1); Purified ALDH1A1, NADH fluorescence, propionaldehyde substrate; 7.3% of 220,000 active; Aldehyde dehydrogenase 1A1 (Homo sapiens), P00352; Potency, µM (titrated, usually from 75.3 µM), inactives show top-dose activity, negative = inhibition, actives largely listed as inhibitors; AID 1030, 2008;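 further: plate controls were no enzyme wells and a reference inhibitor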
# HTT ATP protect: qHTS Multiplex Assay to Identify Dual Action Probes in a Cell Model of Huntington: Cytoprotection (ATP); PC12 HTT-Q103 induced, cytoprotection, ATP luminescence, 40 h; Potency, µM (series often up to 56.4 µM), inactives show cytoprotection (ATP increase), actives largely listed as activators; 0.14% of 230,000 active; AID 1471, 2008; active means well fitted curve in the direction sought with a large enough effect; inconclusive means small, poorly fitted or top-dose-only effect, or another doubt; inactive means no such curve, though single readings can be large; an effect the other way counts as inactive or inconclusive; further: % of control where 0% means no effect; nearly all actives have a fitted effect of over 45% in size
#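 Cells were plated at 1500 per well in phenol red-free DMEM with 5% equine and 5% calf serum. Tebufenozide (100 nM final) and compounds were added, then ATPlite reagent, and luminescence was read.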
# JMJD2E inh: qHTS Assay for Inhibitors of Human Jumonji Domain Containing 2E (JMJD2E); JMJD2E catalytic domain, FDH-coupled NADH fluorescence (FDH is formaldehyde dehydrogenase); Lysine-specific demethylase 4E (Homo sapiens), B2RXH2; Potency, µM (titrated, usually from 57.1 µM), for inactives: at the highest dose activity change, negative = inhibition, usual class: inhibitors; 1.6% of 230,000 active;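 further: 0% = wells with enzyme and -100% = buffer wells without enzyme; nearly all actives have a fitted effect of over 50% in size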
# Target sequence (B2RXH2 1-337 limits assumed): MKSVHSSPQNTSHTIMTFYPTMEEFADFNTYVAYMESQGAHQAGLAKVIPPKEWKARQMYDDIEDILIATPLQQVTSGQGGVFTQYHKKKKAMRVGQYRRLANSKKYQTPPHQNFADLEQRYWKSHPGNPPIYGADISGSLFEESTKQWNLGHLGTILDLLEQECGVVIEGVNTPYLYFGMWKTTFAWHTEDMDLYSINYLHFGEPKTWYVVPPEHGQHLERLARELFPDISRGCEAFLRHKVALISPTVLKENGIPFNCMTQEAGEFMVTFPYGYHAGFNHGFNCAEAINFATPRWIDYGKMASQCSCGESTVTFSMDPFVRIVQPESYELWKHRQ
# HPGD block: qHTS Assay for Inhibitors of HPGD (15-Hydroxyprostaglandin Dehydrogenase) | 15-hydroxyprostaglandin dehydrogenase [NAD(+)] (Homo sapiens), P15428 | purified HPGD, NADH fluorescence kinetic, PGE2 substrate | Potency, µM, without a hit: at the top dose activity change, negative = inhibition, hits mostly inhibitors | 4.3% of 150,000 active; further: on the % scale 0 is the no-effect control and ±100 the full control effect
#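 NADH formation kinetics: reaction with 30 uM PGE2 and 1 mM NAD+ (final), 20 nM enzyme, Tris-HCl pH 8 with Tween 20, after 15 min compound preincubation at room temperature. Fluorescence change, last versus first of five reads.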
# HTT aggregate: qHTS Multiplex Assay to Identify Dual Action Probes in a Cell Model of Huntington: Aggregate Formation (GFP) | Potency, µM (doses to about 46.1 µM), for the others: at the top dose activity change, negative = inhibition, usual class: inhibitors | PC12 HttQ103-GFP aggregates, Acumen cytometry, 40 h | AID 1688, 2009 | 1.1% of 220,000 active; active means well fitted curve in the direction sought with a large enough effect; inconclusive means small, poorly fitted or top-dose-only effect, or another doubt; inactive means no such curve, though single readings can be large; an effect the other way counts as inactive or inconclusive; further: on the % scale 0 is the no-effect control and ±100 the full control effect; nearly all actives have a fitted effect of over 60% in size
#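 Steps: seed 1500 PC12 HTTQ103-GFP cells/well; add tebufenozide, 100 nM final; add compound titration; add ATPLite reagent; quantify GFP aggregates by laser scanning cytometry.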
# Active calls of the source: *; ? = inconclusive; nt = no result given; [ ] = another dose, or the depositor's remark. Unless noted, the call rests on the fitted dose curve; in most records, active means well fitted inhibition curve with a large enough effect (not every such curve was filed as active); inconclusive means small, poorly fitted or top-dose-only effect, or another doubt; inactive means no such curve, though single readings can be large or run the other way. Potency means the concentration at half of the fitted maximal effect.
SMILES,LMNA splice mod,ALDH1A1 block,HTT ATP protect,JMJD2E inh,HPGD block,HTT aggregate
Cc1ccc(N2CCN(CCC(=O)O)CC2)cc1,nt,8%[13.5 µM],12%[10 µM],nt,-8%,nt
O=c1[nH]c(-[n+]2ccccc2)c(/C=N/N=C(\[O-])c2ccccc2)s1,nt,nt,-8%[10 µM],-2%,nt,5%[9.22 µM]
Cc1cc(=O)oc2cc(O)ccc12,?,?,5.6µM*,?,?,8%[20.6 µM]
CCCCN1CC(COc2ccccc2)OC1=O (stereo not drawn),11%,-4%,-13%,9%,-10%,17%
COc1ccc(CCN2C(=O)C(O)=C(C(=O)c3ccco3)C2c2cccs2)cc1OC (stereo not drawn),1%,7.9µM*,-2%[10 µM],4%,-18%,-13%
CCN(CC)S(=O)(=O)c1ccc(N2CCOCC2)c(NC(=O)CCOc2ccccc2)c1,nt,nt,4%[10 µM],4%,nt,17%[9.22 µM]
Cc1cc2nnc(SC3CCCCN(C(=O)c4ccc(F)cc4)C3=O)n2c2ccccc12 (stereo not drawn),-2%,18µM*,-30%,?,?,11%
COc1ccccc1S(=O)(=O)Nc1cc(S(=O)(=O)N2CCCCC2)ccc1N1CCOCC1,-16%[46 µM],13µM*,-26%[10 µM],5%,nt,27%
CC(=O)N1CCC2(CC1)CCN(c1ccc(-c3ccccc3)cc1)CC2,nt,?,-125%,nt,?,nt
NCCCNC(=O)c1cc2ccccc2[nH]1,-12%,-5%,-7%[0.074 µM],?,-13%,11%
COc1ccc(N(CC(=O)Nc2ccccc2F)S(=O)(=O)c2ccc(C)c([N+](=O)[O-])c2)cc1,nt,11µM*,6%[10 µM],-9%,nt,18%
Cc1ccc(SCCC(=O)OCn2nnc3ccccc3c2=O)cc1,?,15µM*,2%[10 µM],6%,nt,1%
CCC(C)C(=O)O[C@H]1C[C@@H](C)C=C2C=C[C@H](C)[C@H](CC[C@@H]3C[C@@H](O)CC(=O)O3)C21 (stereo partly drawn),nt,-3%,-18%[1.9 µM],2%,3%,nt
CCC(C)Nc1ncnc2c1cnn2Cc1ccc(Cl)cc1 (stereo not drawn),?,3%,-41%,-8%,-24%,25µM*
O=C(Nc1ccc(Cl)cc1)N1CCSC1=NCc1ccccc1,nt,nt,6%[10 µM],5%,nt,-15%[9.22 µM]
O=C(CN1CCN(S(=O)(=O)c2ccc(Br)cc2)CC1)Nc1ccc2c(c1)OCCO2,-9%,25µM*,-13%,8%,-10%,16%
O=C(O)c1ccc(-c2nc(-c3ccccc3Cl)cs2)cc1,-28%[46 µM],-8%,-63%,?,nt,23%
CN(C)c1ccc(/C=C/c2cc[n+]([O-])cc2)cc1,11%,0%,-13%,-7%,-14%,7%
C=C(C)CSc1nc2nc(C)c(Br)cc2[nH]1,0%,-7%,-1%,-4%,14µM*,-5%
Cc1ccc(NS(=O)(=O)c2cc(NC(=O)C(C)Oc3ccccc3)ccc2C)c(C)c1 (stereo not drawn),?,13%,-9%[10 µM],6%,-15%,5%
CC1CCCC(=C\c2ccccc2)/C1=N/O (stereo not drawn),-1%,-8%,nt,0%,3.2µM*,13%
Cc1cccc(-n2c(C)cc(/C=N/O)c2C)c1,-6%,?,19%[10 µM],-18%,?,-8%
O=C(Nc1ccc(-c2cn3ccsc3n2)cc1)C1CCCC1,5%,-10%,-47%,-4%,14µM*,5%
COc1ccc(Br)cc1CNC(=O)C1COc2ccccc2C1 (stereo not drawn),2%[46 µM],nt,nt,nt,nt,nt
CCOc1ccc(-n2c(=O)c3c(C)c(C(=O)N(C)C)sc3n(Cc3cc(C)ccc3C)c2=O)cc1,19%[46 µM],nt,nt,nt,nt,nt

# High-throughput results (PubChem BioAssay)
